# Test results reported in PubChem BioAssay (NCI).
# Compounds without any hit were thinned out: in the full panel of roughly 83,000, 20% have a hit.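 48-hour exposure, single concentration, 96-well plates; percent growth endpoint where 0 means no net growth. Active: below 10.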 A number with no mark means an inactive call. Active and inactive are the calls of the source.
# Tested on: HCC-2998 colon
# Test: NCI-60 one-dose screen, 48 h (100 = growth as untreated, 0 = no growth, -100 = all killed)
# Conditions: 10 µM unless noted
# Experimental: Growth inhibition of the HCC-2998 human tumor cell line is measured as a screen for anti-cancer activity. Cells are grown in 96 well plates and exposed to the test compound for 48 hours. Compounds are tested at a single concentration, which is 10^-5 M for most compounds. The reported endpoint is percent growth (GI% or GIPRCNT), where numbers from 0 - 100% represent growth inhibition, and numbers from -100% - 0 represent cell death. For example, a value of 40 represents 60% growth inhibition. A value of 0 means no net growth occurred over the course of the experiment. A value of -40 indicates 40% of cells at the beginning of the experiment died by the end of the experiment. A value of -100 means all cells are dead at the end of the experiment.
# NCI-60 Human Tumor Cell Lines Screen was performed using the standard one-dose NCI protocol, which is described in more detail at https://dtp.cancer.gov/discovery_development/nci-60/default.htm.
# Compounds with GIPRCNT values below 10 were considered active. Activity score was based on GIPRCNT using the following formula: […]
# Score is 0 for GIPRCNT values of 100 or above, 50 for GIPRCNT values of 0, and 100 for GIPRCNT values of -100.
row,Structure (SMILES),growth
1,Cc1nc(/N=C(N)/N=C(\N)c2cccc(Br)c2)sc1C,64.9%
2,CCOC(=O)c1cccc(NC2=C(Cl)C(=O)c3nc(C)ccc3C2=O)c1,122%
3,C#C[C@]1(O)CC[C@H]2[C@@H]3CC=C4c5sc(Nc6cc(C)cc(C)c6)nc5CC[C@]4(C)[C@H]3CC[C@@]21C,40.2%
4,O=C(CCCCCCNC(=O)C(O)(O)C(F)(F)F)Nc1ccc(Cl)cc1,25.6%
5,CC(=C(c1ccc(OCCN(C)C)cc1)c1ccc(OCCN(C)C)cc1)c1ccc(Cl)cc1,-87.7% (active)
6,Cc1ccc(S(=O)(=O)NCCCNc2nc(Nc3ccc(N4CCN(C)CC4)cc3)nc3ccsc23)cc1,27.3%
7,O=C(/C=C/Nc1ccc(S(=O)(=O)Nc2ncccn2)cc1)c1ccc(N=Cc2c(O)[nH]c3ccccc23)cc1,109%
8,CCCC[n+]1ccc(SCC(=O)n2ccc3ccccc32)c2ccccc21,109%
9,CN1CCN(Cc2ccc(NC(=O)c3cncc(C#Cc4cnc5ccc(N)nn45)c3)cc2C(F)(F)F)CC1,20.7%
10,COc1ccc(-c2cnc(NC(=O)CCCCCCNC(=O)C(O)(O)C(F)(F)F)s2)cc1,-46.5% (active)
11,O=C(COc1ccc(/C=C2\C(=O)Nc3cc(Cl)ccc32)cc1)Nc1ccc(Cl)cc1,96.1%
12,C#CCn1cc(/C=N/Nc2nc(-c3ccc(Br)cc3)cs2)c2ccccc21,116%
13,COc1ccc(-c2c(C(N)=O)c(N)n(Cc3nc4ccccc4[nH]3)c(=O)c2C#N)c(OC)c1,110%
14,Cc1ccc2c(n1)C(=O)C(Cl)=C(Nc1cccc(C)c1C)C2=O,51.6%
15,C=C(C)[C@@H]1CC[C@]2(C(=O)N3CCN(C)CC3)CC[C@]3(C)[C@H](CC[C@@H]4[C@@]5(C)CC[C@H](OP(=O)(OCC)OCC)C(C)(C)[C@@H]5CC[C@]43C)[C@@H]12,94.4%
16,CN(C)CC(=O)Nc1nc(-c2cccc(NS(=O)(=O)c3cccc4c(N(C)C)cccc34)c2)cs1,85.8%
17,NC(N)=NS(=O)(=O)c1ccc(N=Nc2c(N)nn(-c3ccc([N+](=O)[O-])cc3[N+](=O)[O-])c2N)cc1,113%
18,Clc1ccc2[nH]cc(-c3nn4cc(-c5ccncc5)nc4s3)c2c1,85.3%
19,CC[C@]12C=CCN3CC[C@]4(C(=C(C(=O)OC)C1)Nc1cc5c(cc14)[C@@H]1[C@H](O5)[C@@H](O)[C@@]4(CC)CC(C(=O)OC)=C5Nc6cc(O)ccc6[C@@]56CCN1C46)C32 (stereo not given in full),-64.8% (active)
20,COC(=O)c1cccc(NC2=C(Cl)C(=O)C(C)=C(C)C2=O)c1,98.2%

row,Structure (SMILES),growth
1,COc1ccc(/C=N/NC(=O)CSc2nc(-c3cnccn3)cc(-c3cccs3)c2C#N)cc1OC,47.3%
2,CN1CCN(c2ccc(Nc3nc(NCCCNS(=O)(=O)c4ccc(Cl)cc4)c4sccc4n3)cc2)CC1,20%
3,C#CCN(C)CCCOc1ccc(NCc2ccc(C(=O)NO)cc2)cc1Cl,32.7%
4,C#Cc1cc(OC)c(C(=O)Nc2ccc(F)cc2C(=O)Nc2cccc(S(=O)(=O)C(F)(F)F)c2)cn1,47.8%
5,Fc1ccc2nc(-c3cnn4cccnc34)sc2c1,83%
6,CCCCSC1=C(Cl)CN(c2ccc(Cl)cc2)C1=O,107%
7,O=C(CSc1nnc(-c2cccs2)n1-c1ccccc1)Nc1ccccc1F,91.6%
8,CN1CCN(c2ccc(Nc3nc(NCCNS(=O)(=O)c4ccc5ccccc5c4)c4sccc4n3)cc2)CC1,72.3%
9,O=C1Nc2cc(Cl)ccc2/C1=C\c1ccc(OCc2ccccc2)cc1,102%
10,O=C(CSc1nc2ccccc2c(=O)n1-c1ccc(Cl)cc1)N/N=C/c1ccc(Oc2ccc(Cl)cc2)cc1,20.3%
11,Brc1cc(-c2cc(-c3ccc4c(c3)OCCO4)[nH]n2)cs1,62.1%
12,CC(C)NC(=O)c1cc(-c2ccc(NC(=O)Nc3ccc(F)c(C(F)(F)F)c3)cc2)nc2cccnc12,115%
13,C/C(=N\NC(N)=S)c1nnn(-c2ccc([N+](=O)[O-])cc2)c1C,100%
14,O=C(CSc1nc2ccccc2c(=O)n1CCc1ccccc1)Nc1ccc(S(=O)(=O)Nc2ccc(Cl)nn2)cc1,102%
15,NS(=O)(=O)c1cccc(Nc2nc(SCC(=O)c3ccc(Cl)cc3)nc3c2CCC3)c1,107%
16,CC1(C)CC[C@]23CC[C@]4(C)[C@H](CC[C@@H]5[C@@]6(C)CC[C@H](N)C(C)(C)[C@@H]6CC[C@]54C)[C@H]2[C@H]1OC3,-15.9% (active)
17,Cc1ccc(/C(N)=N/C(N)=N/c2nc3ccccc3s2)cc1,104%
18,O=C(NCCNc1cc(-c2cn(-c3ccccc3)nc2-c2cccc(O)c2)ccn1)Nc1cc(C(F)(F)F)cc(C(F)(F)F)c1,96.2%
19,C[C@@H]1OCC2(CCN(c3cnc(C(=O)Nc4cc(F)cc5cccnc45)cn3)CC2)[C@@H]1N,84.3%
20,C=C(C)[C@@H]1CC[C@]2(COCCCNCCCN)CC[C@]3(C)[C@H](CC[C@@H]4[C@@]5(C)CC[C@H](O)C(C)(C)[C@@H]5CC[C@]43C)[C@@H]12,-71.5% (active)
